# The other results are listed elsewhere or left out. Results filed as inconclusive are left out. Active and inactive are the calls of the source.
# Key:
# [1] = inhibitors of TNFa-induced NFkB p65 translocation, primary screen, imaging, HUVEC, MLSMR starter and 10KST1 sets (AID 438;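 active = inhibition above 20% together with a positive visual image hit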;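 note: compound added about 3h40 before a 20 min TNFalpha stimulation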;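 for inhibition: signal is the nuclear over cytoplasmic p65 intensity ratio per well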); conditions: HUVEC TNFa-induced p65 nuclear translocation; cell count: measured here: nuclei count (cytotoxicity indicator), at 2.08 µM; inhibition: at 2 µM, stronger effect = higher value, 0% TNFa-plus-vehicle, 100% no-TNFa wells
# [2] = reduction of polyQ htt aggregates in cells – imaging, exon1htt(103Q)mCFP cells, high-content imaging, primary screen (AID 483;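 active = visual image review flags a hit and inhibition of aggregation exceeds 20%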;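 note: compound exposure lasted 3 days before fixation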;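 for nuclei count: percent of the per-plate median nuclei count of sample wells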); conditions: exon1htt(103Q)mCFP cell line, aggregate imaging, at 2 µM; inhibition of aggregation: stronger effect = higher value; nuclei count: measured here: cell count, toxicity
# [3] = endothelial E-selectin expression blockers – imaging, HUVEC, immunofluorescence, MLSMR starter and 10KST1 sets, primary screen (AID 487;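 active = visually confirmed hit in the image check and inhibition above 20%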;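 for inhibition: signal is fraction of cell area covered by stained E-selectin grains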;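 for nuclei count: 100% = median nuclei count of all wells on the same plate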); conditions: HUVEC TNFalpha-induced E-selectin immunofluorescence imaging, at 2 µM; inhibition: stronger effect = higher value; nuclei count: measured here: cell number, toxicity
# [4] = Primary imaging screen for DUSP6 inhibitors that restore phospho-Erk in transfected HeLa cells, chemical complementation (AID 609;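 active = compounds giving at least 50% inhibition in the cell-based MKP-3 phosphatase rescue imaging test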;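 for inhibition: phospho-Erk level distribution per well compared with pooled transfected vehicle control wells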); conditions: HeLa MKP-3 transfected, phospho-Erk imaging KS statistic, at 10 µM, cells stimulated with TPA for 15 min
# [5] = target: Dual specificity protein phosphatase 6 (Homo sapiens) (UniProt Q16828); test: as above; conditions: HeLa MKP-3 transfected, phospho-Erk imaging KS statistic; at 10 µM; stronger effect = higher value; cells stimulated with TPA for 15 min
# [6] = target: Voltage-gated potassium channel subunit beta-2 (Rattus norvegicus) (UniProt P62483); test: inhibitors of rat Kvbeta2 reductase activity – biochemical, NADPH fluorescence, primary screen (AID 622;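 active = fluorescence slope higher than the sample average by over 3 SD, cut at about -0.22 in these data, passing the limit was not always enough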;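 note: slope of raw intensity against log time taken from 70 to 1610 s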); conditions: recombinant KvBeta, 4-cyanobenzaldehyde reduction, at 10 µM, stronger effect = higher value
# [7] = target: Voltage-gated potassium channel subunit beta-2 (Rattus norvegicus) (UniProt P62483); test: enhancers of rat Kvbeta2 NADPH turnover – biochemical, NADPH fluorescence, primary screen (AID 623;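 active = NADPH fluorescence slope more negative than the mean of all samples by about 3 SD, 99.7% confidence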;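 note: fluorescence intensity change per second fitted from 20 to 320 s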); conditions: Recombinant KvBeta, NADPH fluorescence decrease slope, 10 min; at 10 µM; stronger effect = lower value
# [8] = target: Alpha-2C adrenergic receptor (Homo sapiens) (UniProt P18825); test: compounds altering alpha2C-coupled GIRK flux – cell-based, HEK293 alpha2C/GIRK1/2, thallium flux, primary screen (AID 624;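 active = fluorescence slope after compound addition differing from the mean of all screened samples at 99.7% confidence, in either direction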;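 note: slope of fluorescence ratio to pre-addition baseline per second over 15 to 24 s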); conditions: thallium flux BTC fluorescence, at 10 µM, actives lie on both sides
# [9] = loss of swimming-algae plug formation – whole organism, Chlamydomonas reinhardtii, WT vs cilia-less mutant, absorbance, 96-well, primary screen (AID 463189;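 active = inhibition at or above 50% relative to wild type and mutant plate controls; inactive = inhibition below 50%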;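 note: 0% = wild type cc124 cells in DMSO and 100% = ciliumless bld1 mutant cells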); conditions: Chlamydomonas reinhardtii gravitaxis, OD600 absorbance, 2 days; at 10 µM; stronger effect = higher value
# [10] = blockers of RIG-like receptor reporter activation – cell-based, Sendai virus stimulus, luciferase, 10K MLSCN set, TLR/RLR signaling modifier project, primary screen (AID 602276;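 active = inhibition at or above 50% at 10 µM; inactive = inhibition below 50%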;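 note: firefly luciferase from ISG56 promoter only with Renilla not read in this screen; 0% = Sendai virus plus DMSO and 100% = medium plus DMSO without virus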); conditions: HEK293 RL24 IRF3 luciferase reporter, at 10 µM, stronger effect = higher value
# [11] = TLR3 IRF3 reporter activation blockers – cell-based, poly I:C stimulus, luciferase, 10K MLSCN set, primary screen (AID 602277;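 active = inhibition of the reporter signal at or above 50%; inactive = inhibition below 50%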); conditions: HEK293-TLR3 RL24 IRF3 luciferase reporter, at 10 µM, stronger effect = higher value
# [12] = target: Solute carrier family 12 member 5 (Homo sapiens) (UniProt Q9H2X9); test: retest of KCC2 transport modulators without sodium – cell-based, HEK293 KCC2, thallium flux, secondary assay, confirmation (AID 1713;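 active = thallium flux slope above the same plate's solvent-only control mean plus 3 SD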); conditions: FluoZin2 fluorescence, at 10 µM, stronger effect = higher value
# [13] = target: Solute carrier family 12 member 5 (Homo sapiens) (UniProt Q9H2X9); test: retest of KCC2 transport modulation, ouabain-free – cell-based, HEK293 KCC2, thallium flux, FluoZin2, secondary assay 2, confirmation (AID 1715); conditions: HEK293-KCC2, thallium flux FluoZin2 fluorescence; at 10 µM; actives lie on both sides; F/F0 rise rate, 10–20 s post-thallium;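 note: raw slope with 0.1% DMSO as baseline and bumetanide as block control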
# [14] = compound effects on native HEK Tl+ uptake – HEK cells, counterscreen 1, counter-screen for KCC2 modulator project, confirmation (AID 1716;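 active = thallium flux rate significantly above the same plate's solvent-only control wells, beyond their mean plus 3 SD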); conditions: HEK293 parental cells, thallium flux FluoZin2, ouabain; at 10 µM; baseline-ratio fluorescence slope, 10–20 s after thallium
# [15] = target: Solute carrier family 12 member 5 (Homo sapiens) (UniProt Q9H2X9); test: modulation of KCC2 thallium flux in HEK cells – cell-based, ouabain, retest, confirmation (AID 1717;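 active = thallium flux slope beyond 3 SD from same-plate DMSO control mean in most replicates, usually higher, sometimes lower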;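 note: slope of initial-normalized fluorescence between seconds 10 and 20 after thallium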); conditions: HEK293-KCC2, thallium flux FluoZin2 fluorescence, at 10 µM, bidirectional: low = inhibitor, high = activator
# [16] = native HEK Tl+ uptake effects, second counter-screen – HEK cells, counterscreen 2, counter-screen for KCC2 modulator project, confirmation (AID 1718;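 active = thallium flux slope above the same plate's solvent-control mean plus 3 SD in both duplicate wells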;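 note: run without ouabain in cells lacking the KCC2 cotransporter; slope of fluorescence scaled to its starting value between 10 and 20 s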); conditions: HEK293 parental, thallium flux FluoZin-2 fluorescence slope; at 10 µM
# PubChem AID 1714 = conditions: HEK293-KCC2 + bumetanide/ouabain, thallium flux FluoZin2; at 10 µM; stronger effect = higher value
# [17] = target: Muscarinic acetylcholine receptor M4 (Homo sapiens) (UniProt P08173); test: M4-linked GIRK flux change, two-sided – cell-based, HEK293 M4/GIRK, thallium flux, BTC-AM, M4 allosteric agonist project, primary screen (AID 625;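 active = fluorescence slope after compound addition differing from the mean of all tested samples at 99.7% confidence, mostly higher but some lower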;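 note: thallium influx through GIRK channels coupled to M4 in HEK293 cells with BTC-AM dye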); conditions: at 10 µM, actives lie on both sides
# [18] = inhibitors of larval lipid processing in zebrafish, primary screen, whole organism, PED6 fluorescence, gall bladder and intestine (AID 686;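 active = a full or partial loss of lipid-probe fluorescence in the fish gall bladder, intestine or both, judged by eye; inactive = no fluorescence loss, or compound toxic to the fish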;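 note: larvae 5 to 7 days old with five fish per well; signal comes from phospholipase A2 cleavage of quenched PED6 carried via bile; overnight exposure to compound and PED6 before scoring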); conditions: Zebrafish larvae PED6 lipid processing, fluorescence scoring; screened at 20 µM (by protocol)
# [19] = measured here: cell density z-score
# [20] = measured here: nuclear c-Myc green intensity z-score
# [21] = measured here: nuclear pErk red intensity z-score, stronger effect = higher value
# Chain of Voltage-gated potassium channel subunit beta-2 (Rattus norvegicus) (P62483 whole entry, looked up): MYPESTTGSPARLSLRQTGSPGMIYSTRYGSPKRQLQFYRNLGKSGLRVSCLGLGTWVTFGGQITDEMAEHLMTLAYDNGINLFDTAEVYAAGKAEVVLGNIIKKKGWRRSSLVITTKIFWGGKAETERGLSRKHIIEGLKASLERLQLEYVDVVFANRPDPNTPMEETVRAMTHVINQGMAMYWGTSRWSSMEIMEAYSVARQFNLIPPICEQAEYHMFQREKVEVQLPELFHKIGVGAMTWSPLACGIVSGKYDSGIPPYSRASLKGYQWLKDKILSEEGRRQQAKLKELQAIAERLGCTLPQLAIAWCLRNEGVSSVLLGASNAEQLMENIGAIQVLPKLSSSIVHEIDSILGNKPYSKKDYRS
# Chain of Dual specificity protein phosphatase 6 (Homo sapiens) (Q16828 whole entry, looked up): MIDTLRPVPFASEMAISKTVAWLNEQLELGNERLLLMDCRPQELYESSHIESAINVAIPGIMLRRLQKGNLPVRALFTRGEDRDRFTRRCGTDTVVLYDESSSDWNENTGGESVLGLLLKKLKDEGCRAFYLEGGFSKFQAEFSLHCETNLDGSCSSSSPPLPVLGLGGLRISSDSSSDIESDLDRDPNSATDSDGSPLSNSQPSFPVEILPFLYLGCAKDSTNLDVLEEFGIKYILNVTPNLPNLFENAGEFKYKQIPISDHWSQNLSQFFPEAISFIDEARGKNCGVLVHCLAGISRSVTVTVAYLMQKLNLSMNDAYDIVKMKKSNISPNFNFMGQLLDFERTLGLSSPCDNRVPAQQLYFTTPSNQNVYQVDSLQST
# Chain of Solute carrier family 12 member 5 (Homo sapiens) (Q9H2X9 whole entry, looked up): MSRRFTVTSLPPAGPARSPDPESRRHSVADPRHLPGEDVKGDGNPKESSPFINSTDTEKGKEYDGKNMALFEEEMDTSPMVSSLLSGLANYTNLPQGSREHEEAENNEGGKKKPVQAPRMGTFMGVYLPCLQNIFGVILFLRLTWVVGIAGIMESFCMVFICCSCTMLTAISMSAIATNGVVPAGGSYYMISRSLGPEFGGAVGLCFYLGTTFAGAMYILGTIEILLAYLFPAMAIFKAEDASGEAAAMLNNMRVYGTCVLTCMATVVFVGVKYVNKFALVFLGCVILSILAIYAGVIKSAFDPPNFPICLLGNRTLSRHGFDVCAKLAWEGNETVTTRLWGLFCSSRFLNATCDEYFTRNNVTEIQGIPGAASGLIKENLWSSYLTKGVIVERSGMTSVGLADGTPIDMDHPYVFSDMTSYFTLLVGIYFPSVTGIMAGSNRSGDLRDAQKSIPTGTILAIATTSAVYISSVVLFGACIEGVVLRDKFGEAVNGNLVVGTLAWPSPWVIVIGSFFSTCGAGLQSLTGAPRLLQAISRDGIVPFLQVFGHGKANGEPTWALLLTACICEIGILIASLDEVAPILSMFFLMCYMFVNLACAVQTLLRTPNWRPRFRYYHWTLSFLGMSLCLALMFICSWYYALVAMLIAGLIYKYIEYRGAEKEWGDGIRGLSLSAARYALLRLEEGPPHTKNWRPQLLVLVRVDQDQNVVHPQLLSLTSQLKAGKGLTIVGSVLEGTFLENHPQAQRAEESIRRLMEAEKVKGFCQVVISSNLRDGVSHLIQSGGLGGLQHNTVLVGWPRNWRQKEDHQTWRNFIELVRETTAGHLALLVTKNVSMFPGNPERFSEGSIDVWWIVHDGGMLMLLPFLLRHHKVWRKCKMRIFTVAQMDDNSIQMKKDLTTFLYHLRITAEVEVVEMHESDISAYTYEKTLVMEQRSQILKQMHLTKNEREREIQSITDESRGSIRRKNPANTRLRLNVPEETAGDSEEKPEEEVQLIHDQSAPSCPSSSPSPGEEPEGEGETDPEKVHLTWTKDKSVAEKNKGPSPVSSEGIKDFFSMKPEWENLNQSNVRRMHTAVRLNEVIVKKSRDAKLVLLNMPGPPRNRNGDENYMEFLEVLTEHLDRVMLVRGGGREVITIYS
# Chain of Alpha-2C adrenergic receptor (Homo sapiens) (P18825 whole entry, looked up): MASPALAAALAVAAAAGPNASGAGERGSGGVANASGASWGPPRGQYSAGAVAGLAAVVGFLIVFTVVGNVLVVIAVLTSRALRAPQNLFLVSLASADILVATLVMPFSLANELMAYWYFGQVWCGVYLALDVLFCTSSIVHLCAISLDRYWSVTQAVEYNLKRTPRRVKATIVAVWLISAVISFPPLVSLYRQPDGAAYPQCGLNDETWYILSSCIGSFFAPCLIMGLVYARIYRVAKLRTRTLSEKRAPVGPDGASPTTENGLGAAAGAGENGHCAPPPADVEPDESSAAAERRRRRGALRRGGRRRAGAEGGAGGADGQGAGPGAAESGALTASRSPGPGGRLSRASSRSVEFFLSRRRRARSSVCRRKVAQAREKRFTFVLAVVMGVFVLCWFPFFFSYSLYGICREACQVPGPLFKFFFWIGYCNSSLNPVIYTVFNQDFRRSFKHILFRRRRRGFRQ
# Chain of Muscarinic acetylcholine receptor M4 (Homo sapiens) (P08173 whole entry, looked up): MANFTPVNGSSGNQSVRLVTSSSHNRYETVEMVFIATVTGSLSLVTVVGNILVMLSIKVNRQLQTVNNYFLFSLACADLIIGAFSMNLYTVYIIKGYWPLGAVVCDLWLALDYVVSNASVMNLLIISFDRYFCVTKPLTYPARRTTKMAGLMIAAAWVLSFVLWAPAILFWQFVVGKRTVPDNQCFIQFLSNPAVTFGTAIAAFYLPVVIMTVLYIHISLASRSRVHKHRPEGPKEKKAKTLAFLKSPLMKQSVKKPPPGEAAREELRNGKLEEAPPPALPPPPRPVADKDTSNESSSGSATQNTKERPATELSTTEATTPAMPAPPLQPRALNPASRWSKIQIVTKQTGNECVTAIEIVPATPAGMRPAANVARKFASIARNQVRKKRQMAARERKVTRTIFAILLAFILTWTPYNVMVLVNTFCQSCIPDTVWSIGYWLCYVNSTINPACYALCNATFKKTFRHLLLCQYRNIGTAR
smiles,measurement,setting,value
COc1ccc(C(=O)Cn2c(N3CCCCC3)nc3c2c(=O)n(C)c(=O)n3C)cc1OC,cell count,[1],537
same,inhibition,[1],4.7% (inactive)
same,inhibition of aggregation,[2],12.9% (inactive)
same,nuclei count,[2],90.8%
same,inhibition,[3],-58.1% (inactive)
same,nuclei count,[3],115%
same,z-score,[4]; [19],-0.186
same,z-score,[4]; [20],0.344
same,z-score,[4]; [21],0.238
same,inhibition,[5],3.5% (inactive)
same,fluorescence slope,[6],-0.424 (inactive)
same,NADPH fluorescence slope,[7],-9.5e-05 (inactive)
same,slope,[8],0.00577 (inactive)
same,inhibition,[9],12.6% (inactive)
same,inhibition,[10],14.5% (inactive)
same,inhibition,[11],12.6% (inactive)
CCn1c(SCC(=O)c2ccc3ccccc3c2)nnc1-c1cccs1,normalised thallium flux (F/F0 slope),[12],0.00706 (inactive)
same,normalized thallium flux,[13],0.0307 (inactive)
same,thallium flux rate (normalised fluorescence),[14],0.00707 (inactive)
same,"raw Tl+ flux slope (below DMSO = inhibition, above = activation)",[15],0.0159 (active)
same,thallium flux slope,[16],0.0101 (inactive)
N#Cc1ccc(C(=O)Nc2nc(-c3cccs3)c(C(=O)C(F)(F)F)s2)cc1,normalised thallium flux (F/F0 slope),[12],0.00795 (inactive)
same,normalized thallium flux,[13],0.033 (inactive)
same,thallium flux rate (normalised fluorescence),[14],0.00821 (inactive)
same,"raw Tl+ flux slope (below DMSO = inhibition, above = activation)",[15],0.0191 (inactive)
CC1CC(C)(C)n2c(O)c(N=NC(N)=S)c3cccc1c32 (configuration not stated),normalized thallium flux,PubChem AID 1714,0.0259 (active)
same,normalized thallium flux,[13],0.0382 (inactive)
same,"raw Tl+ flux slope (below DMSO = inhibition, above = activation)",[15],0.0373 (active)
CN1c2ccccc2-c2nc3ccccc3n2C1c1ccco1 (configuration not stated),cell count,[1],385
same,inhibition,[1],-3.7% (inactive)
same,inhibition,[3],1.9% (inactive)
same,nuclei count,[3],99.5%
same,z-score,[4]; [19],0.728
same,z-score,[4]; [20],0.674
same,z-score,[4]; [21],-0.101
same,inhibition,[5],6.04% (inactive)
same,fluorescence slope,[6],-0.315 (inactive)
same,NADPH fluorescence slope,[7],1.6e-05 (inactive)
same,fluorescence slope,[17],0.00492 (inactive)
same,outcome,[18],inactive
same,normalised thallium flux (F/F0 slope),[12],0.00855 (inactive)
same,normalized thallium flux,[13],0.0321 (inactive)
same,thallium flux rate (normalised fluorescence),[14],0.00467 (active)
same,thallium flux slope,[16],0.0097 (inactive)
same,inhibition,[9],3.48% (inactive)
COc1c2occc2c(OC)c2c(=O)cc(C)oc12,cell count,[1],555
same,inhibition,[1],-5.1% (inactive)
same,inhibition of aggregation,[2],13.1% (inactive)
same,nuclei count,[2],103%
same,inhibition,[3],-78.7% (inactive)
same,nuclei count,[3],136%
same,z-score,[4]; [19],-0.618
same,z-score,[4]; [20],0.0772
same,z-score,[4]; [21],-0.0412
same,inhibition,[5],21.2% (inactive)
same,fluorescence slope,[6],-0.445 (inactive)
same,NADPH fluorescence slope,[7],-4.4e-05 (inactive)
same,slope,[8],0.00425 (inactive)
same,inhibition,[9],-3.66% (inactive)
same,inhibition,[10],14.8% (inactive)
same,inhibition,[11],36% (inactive)
COc1ccc(Cl)cc1S(=O)(=O)Nc1cccc(C(=O)O)c1,normalised thallium flux (F/F0 slope),[12],0.00707 (inactive)
same,normalized thallium flux,[13],0.0299 (inactive)
same,thallium flux slope,[16],0.0107 (inactive)
CCOC(=O)c1c(NC(=S)NC)sc2c1CCCC2,normalised thallium flux (F/F0 slope),[12],0.0181 (active)
same,normalized thallium flux,[13],0.0972 (active)
same,thallium flux rate (normalised fluorescence),[14],0.0987 (active)
same,thallium flux slope,[16],0.101 (active)
Cc1ccccc1-c1nc(CS(=O)(=O)CC(=O)N2CCc3ccccc3C2)c(C)o1,normalized thallium flux,PubChem AID 1714,0.00657 (inactive)
same,thallium flux rate (normalised fluorescence),[14],0.00685 (inactive)
same,"raw Tl+ flux slope (below DMSO = inhibition, above = activation)",[15],0.0154 (active)
Cn1c(/C(C#N)=C/Nc2ccccn2)nc2ccccc21,cell count,[1],346
same,inhibition,[1],4.3% (inactive)
same,inhibition of aggregation,[2],-16.9% (inactive)
same,nuclei count,[2],88.4%
same,inhibition,[3],-44% (inactive)
same,nuclei count,[3],135%
same,z-score,[4]; [19],-0.331
same,z-score,[4]; [20],-0.988
same,z-score,[4]; [21],1.63
same,inhibition,[5],5.26% (inactive)
same,fluorescence slope,[6],-0.224 (inactive)
same,NADPH fluorescence slope,[7],-0.000107 (inactive)
same,slope,[8],0.00613 (inactive)
same,inhibition,[9],2.14% (inactive)
same,inhibition,[10],-13.3% (inactive)
same,inhibition,[11],-19.7% (inactive)
C=CCn1c(=S)[nH]c2nc3c(cc2c1=O)COC(C)(C)C3,cell count,[1],590
same,inhibition,[1],-2.3% (inactive)
same,inhibition of aggregation,[2],0.9% (inactive)
same,nuclei count,[2],109%
same,inhibition,[3],-9.4% (inactive)
same,nuclei count,[3],134%
same,z-score,[4]; [19],1.01
same,z-score,[4]; [20],0.551
same,z-score,[4]; [21],-1.17
same,inhibition,[5],3.66% (inactive)
same,fluorescence slope,[6],-0.495 (inactive)
same,NADPH fluorescence slope,[7],-0.00014 (inactive)
same,slope,[8],0.00772 (inactive)
same,outcome,[18],inactive
same,normalized thallium flux,PubChem AID 1714,0.0176 (active)
same,normalized thallium flux,[13],0.0337 (inactive)
same,thallium flux slope,[16],0.0123 (inactive)
same,inhibition,[9],-8.98% (inactive)
same,inhibition,[10],14.5% (inactive)
same,inhibition,[11],-0.984% (inactive)
CC(C)(C)c1ccc(C(=O)NCC(=O)OCN2C(=O)c3ccccc3C2=O)cc1,normalized thallium flux,PubChem AID 1714,0.00471 (inactive)
same,normalized thallium flux,[13],0.031 (inactive)
same,thallium flux rate (normalised fluorescence),[14],0.00756 (inactive)
same,"raw Tl+ flux slope (below DMSO = inhibition, above = activation)",[15],0.0171 (inactive)
same,thallium flux slope,[16],0.0105 (inactive)
CCOC(=O)c1ccccc1N1C(=O)C2Sc3[nH]c(=O)sc3C(/C=C/c3ccccc3)C2C1=O (configuration not stated),normalised thallium flux (F/F0 slope),[12],0.00694 (inactive)
same,normalized thallium flux,[13],0.0266 (active)
same,thallium flux rate (normalised fluorescence),[14],0.00732 (inactive)
same,"raw Tl+ flux slope (below DMSO = inhibition, above = activation)",[15],0.00834 (active)
same,thallium flux slope,[16],0.0106 (inactive)
O=C(CSc1cccc2cccnc12)N/N=C/c1cccnc1,normalized thallium flux,PubChem AID 1714,0.0504 (active)
same,normalized thallium flux,[13],0.0285 (inactive)
same,thallium flux rate (normalised fluorescence),[14],0.0251 (active)
same,"raw Tl+ flux slope (below DMSO = inhibition, above = activation)",[15],0.0449 (active)
same,thallium flux slope,[16],0.0116 (active)
C[C@@H](C(=O)Nc1ccc2ccccc2c1)[C@@H]1C[C@@]1(C)[C@@H](NC(=O)c1cccnc1)c1ccccc1,normalised thallium flux (F/F0 slope),[12],0.00785 (inactive)
same,normalized thallium flux,[13],0.0226 (active)
same,thallium flux rate (normalised fluorescence),[14],0.00775 (inactive)
same,"raw Tl+ flux slope (below DMSO = inhibition, above = activation)",[15],0.0135 (active)
same,thallium flux slope,[16],0.0098 (inactive)

# — PubChem BioAssay
